Data on twelve compounds can be found in PubChem BioAssay (NCATS).

Values joined by “and” are separate entries in the source; they are usually repeats but may differ in a detail not shown here. Identical values can stand only once. Inconclusive results are not listed. Active and inactive are the calls of the source. Calls follow the shape of the dose curve; as a rule, active = well fitted curve in the direction sought with a large enough effect; inconclusive = small, poorly fitted or top-dose-only effect, or another doubt; inactive = no such curve, though single readings can be large; an effect the other way counts as inactive or inconclusive.

A short description of assay [1]: qHTS of pediatric cancer cell lines to identify multiple opportunities for drug repurposing: Confirmatory screen for NB1643 cells (AID 1347109). Also: nearly all actives have a fitted effect of over 45% in size. In a few lines: (§1)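 Cells (500-1,000/well) in growth media were settled 5 h at 37 degrees C, then given compounds for 48 h. Viability was read as CellTiter-Glo luminescence. Primary runs used MIPE at 11 points (0.78 nM-46 µM) and NPC at 8 points (0.59 nM-46 µM); follow-ups used 11 points.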

Assay [2] in a line: qHTS of pediatric cancer cell lines to identify multiple opportunities for drug repurposing: Confirmatory screen for A673 cells (AID 1347110).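 Also: cells exposed to compound for 48 h before the viability read; nearly all actives have a fitted effect of over 65% in size.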 In a few lines: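 qHTS titration format: primary MIPE 0.78 nM-46 µM (11 pts), NPC 0.59 nM-46 µM; confirmation 11 pts. 48 h, CTG luminescence.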
Background: qHTS replaces the single test concentration by a dilution series.

A short description of assay [3]: qHTS of pediatric cancer cell lines to identify multiple opportunities for drug repurposing: Confirmatory screen for SK-N-MC cells (AID 1347111).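 Also: cells exposed to compound for 48 h before the readout; nearly all actives have a fitted effect of over 70% in size.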 In a few lines:
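Metabolically active cells were quantified by ATP-dependent luminescence (CellTiter-Glo, 15 min at room temperature) following 48 h treatment. Cells had been plated at 500-1,000 per well and settled for 5 h beforehand.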

A short description of assay [4]: qHTS of pediatric cancer cell lines to identify multiple opportunities for drug repurposing: Confirmatory screen for BT-12 cells (AID 1347112). Also: nearly all actives have a fitted effect of over 55% in size. In a few lines:
as §1

Assay [5] in a line: qHTS of pediatric cancer cell lines to identify multiple opportunities for drug repurposing: Confirmatory screen for DAOY cells (AID 1347114). Also: nearly all actives have a fitted effect of over 65% in size. The method in brief:
(§2)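 Viability measured as metabolically active cells via CellTiter-Glo luminescence following 48 hours of compound exposure, 11-point dilutions in confirmatory testing. 500-1,000 cells/well plated 5 hours before dosing; controls were DMSO and 2.3 µM bortezomib.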

A short description of assay [6]: qHTS of pediatric cancer cell lines to identify multiple opportunities for drug repurposing: Confirmatory screen for NB-EBc1 cells (AID 1347115).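 Also: cells exposed to compound for 48 h before the viability read; nearly all actives have a fitted effect of over 45% in size.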 The method in brief: as §1
Assay [7] in a line: qHTS of pediatric cancer cell lines to identify multiple opportunities for drug repurposing: Confirmatory screen for SJ-GBM2 cells (AID 1347116). Also: nearly all actives have a fitted effect of over 60% in size. In a few lines:
as §2

The nature of assay [8]: qHTS of pediatric cancer cell lines to identify multiple opportunities for drug repurposing: Confirmatory screen for TC32 cells (AID 1347118).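 Also: cells exposed to compound for 48 h before the read; nearly all actives have a fitted effect of over 65% in size.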 In a few lines: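 Measured quantity: luminescence from CellTiter-Glo, reflecting metabolically active TC32 cells following 48 h of compound. Curves came straight from multi-point titrations, with 8 or 11 points in primary and 11 in confirmatory screening.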

Assay [9] in a line: qHTS of pediatric cancer cell lines to identify multiple opportunities for drug repurposing: Confirmatory screen for BT-37 cells (AID 1347117). Also: nearly all actives have a fitted effect of over 55% in size. In a few lines:
as §1

Assay [10] can be described thus: qHTS of pediatric cancer cell lines to identify multiple opportunities for drug repurposing: Primary screen for Rh41 cells (AID 1347108). Also: nearly all actives have a fitted effect of over 70% in size. In a few lines:
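Luminescence from CellTiter-Glo served as readout of metabolically active cells after 48 h compound exposure. Titrations: MIPE 11-point, from 0.78 nM; NPC 8-point, from 0.59 nM (final). Concentration-response curves came straight from the primary screen.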
Potency is read from the fitted curve at half-maximal effect.

With `Oc1ccc(C2CCN(c3ccnc4ccccc34)CC2)cc1O`, the Potency in [1] is 16.5 µM (active); in assay [2] it was 2.61 µM (active); in assay [3] it was 18.5 µM (active); in assay [4], 13.1 µM (active); in [5] it was 5.85 µM (active); in assay [6], 14.7 µM (active). For the same compound, the figures for the Potency in assay [7] and in assay [8] were 1.17 µM (active) and 9.27 µM (active), respectively.

Turning to `COc1ccc2c(Oc3ccc(NC(=O)c4c(C)n(CC(C)(C)O)n(-c5ccccc5)c4=O)cc3F)ccnc2c1`, the Potency entry in assay [1], in [4] and in [9] was “inactive” in each case. Moreover, the Potency in [2] is 14.7 µM (active).

In the case of `COc1cc2nc(-c3ccc(N4CCN(C)CC4)cc3)nc(NCCN3CCOCC3)c2cc1OC`, the Potency in [10] is 0.296 µM (active); in assay [2], 0.208 µM (active); in assay [4], 0.233 µM (active); in assay [5], 1.17 µM (active).

On to `COc1cc(N2CCC(N3CCN(C)CC3)CC2)ccc1Nc1ncc(Cl)c(Nc2ccccc2S(=O)(=O)C(C)C)n1`, for which the Potency was 1.04 µM (active) in [1]; 3.29 µM (active) in assay [2]; 0.657 µM (active) in assay [3]; 16.5 µM (active) in assay [5]; 14.7 µM (active) in assay [6]; 23.3 µM (active) in assay [7]. For the same compound, the Potency in [9] is 14.7 µM (active); in assay [8], 1.85 µM (active).

For the compound `CC(=O)Oc1cc2c(s1)CCN(C(C(=O)C1CC1)c1ccccc1F)C2` (stereo not drawn), the Potency result in assay [1], in assay [3], in assay [4], in [6], in assay [9] and in assay [8] was “inactive” in each case. The Potency in [2] is 1.04 µM (active); in [7] it was 4.14 µM (active).

Take `CC(=NNC(=S)N1CCC1)c1ccccn1`: the Potency result in assay [1], in [3], in assay [4], in assay [6], in assay [7] and in assay [9] was “inactive” in each case. Further, the Potency result in assay [8] was “inactive”. In addition, the Potency in assay [2] is 23.3 µM (active).

Consider `CC(C)(C(=O)NCC(F)(F)C(F)(F)F)C(=O)N[C@@H]1C(=O)Nc2ccccc2-c2ccccc21`, for which the Potency entry in assay [1], in assay [2], in [4], in assay [5], in [6] and in [7] was “inactive” in each case.

In the case of `CC[C@]1(O)C[C@@H]2CN(CCc3c([nH]c4ccccc34)[C@@](C(=O)OC)(c3cc4c(cc3OC)N(C)[C@H]3[C@@](O)(C(=O)OC)[C@H](OC(C)=O)[C@]5(CC)C=CCN6CC[C@]43[C@@H]65)C2)C1`, the Potency in assay [1] is 1.31 µM (active); in [2] it was 32.9 nM (active) and 36.9 nM (active); in [3] it was 657 nM (active) and 737 nM (active); in [4], 1.65 µM (active) and 1.85 µM (active); in [5], 208 nM (active) and 233 nM (active); in assay [9], 737 nM (active) and 1.17 µM (active). The Potency in assay [8] is 465 nM (active) and 827 nM (active).

For `CCOc1ccc(Nc2nc(-c3c(C)nc4ccccn34)cs2)cc1`, the Potency result in [10] is “inactive”. The Potency was 0.131 µM (active) in assay [2]; 0.0928 µM (active) in [3]; 0.0465 µM (active) in assay [5]; 0.293 µM (active) in assay [9]; 0.117 µM (active) in assay [8].

`CC1(C)S[C@H]2[C@H](NC(=O)[C@@H](N)c3ccc(O)cc3)C(=O)N2[C@@H]1C(=O)O`: the Potency entry in assay [1], in assay [2], in assay [4], in assay [5], in assay [6] and in [7] was “inactive” each time. Moreover, the Potency result in [9] and in assay [8] was “inactive” in each case.

Take `Cc1cc(OCCCc2c(C(=O)O)n(Cc3cccnc3)c3c(-c4c(COc5ccc(N6CCN([S+](C)(=O)[O-])CC6)cc5)nn(C)c4C)cccc23)cc(C)c1Cl`: the Potency in assay [1] is 16.5 µM (active); in [3] it was 20.8 µM (active); in assay [9], 18.5 µM (active). The Potency result in assay [6] was “inactive”.

Turning to `CC(=O)Nc1ccc([C@H](C)C(=O)Nc2ncc(C(C)C)s2)cc1`, the Potency in assay [2] is 2.61 µM (active); in assay [3], 8.27 µM (active); in assay [4], 3.69 µM (active); in assay [5], 4.65 µM (active); in assay [9], 4.14 µM (active); in assay [8], 7.37 µM (active). The Potency entry in assay [6] is “inactive”.
